Laboratory results: PubChem BioAssay AID588726 (The Scripps Research Institute Molecular Screening Center, 2011)
In all, about 360,000 compounds went through this assay and about 8,200 (2.3%) were called active. Rule as the data show it: active = inhibition above about 27%; inactive = the rest. The list comes from a sample in which actives are over-represented; it also holds similar structures and randomly drawn compounds.

Each molecule was assayed against Fructose-bisphosphate aldolase (Mycobacterium tuberculosis (strain ATCC 25618 / H37Rv)) (UniProt P9WQA3) (assay: Mtb FBA enzyme inhibitors, primary screen, biochemical, fluorescence, strain H37Rv (AID 588726;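 also: 0% = vehicle and 100% = reference inhibitor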)). Settings: purified M. tuberculosis FBA, fluorescence read-out, at 1 µM, hits give high values.
Chain of Fructose-bisphosphate aldolase (Mycobacterium tuberculosis (strain ATCC 25618 / H37Rv)) (P9WQA3 whole entry, looked up): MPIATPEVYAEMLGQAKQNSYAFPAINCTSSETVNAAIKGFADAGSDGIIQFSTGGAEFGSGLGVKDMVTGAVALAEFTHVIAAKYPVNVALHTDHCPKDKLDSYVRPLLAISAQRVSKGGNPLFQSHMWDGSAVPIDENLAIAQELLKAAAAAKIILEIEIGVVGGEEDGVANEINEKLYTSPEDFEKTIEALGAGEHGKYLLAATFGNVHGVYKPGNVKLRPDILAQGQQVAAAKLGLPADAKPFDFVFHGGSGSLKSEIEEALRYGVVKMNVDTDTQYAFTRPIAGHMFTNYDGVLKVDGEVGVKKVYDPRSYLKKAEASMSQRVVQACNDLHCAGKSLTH

Compound | inhibition
CN1C(=O)/C(=C\c2cc(Br)cs2)c2ccccc21 | 0.16% (inactive)
C/C(=N\NC(=S)NC(C)C)c1ccc(C(C)(C)C)cc1 | 2.12% (inactive)
CCOC(=O)Cn1c(=O)n(Cc2ccc(OC)cc2)c(=O)c2cccnc21 | 99.3% (active)
c1ccc(-c2cc(N3CCCCC3)c3ccccc3n2)cc1 | 0.14% (inactive)
CCCCC(CC)CNC(=O)CCCCn1c(=O)[nH]c2ccsc2c1=O (centres undefined) | -2.17% (inactive)
CCC(C)(C)NC(=O)C(c1cccc(OC)c1OC)N(CC(C)C)C(=O)CCC(=O)Nc1cc(C)on1 (centres undefined) | -1.74% (inactive)
COc1ccc(CC(N)c2csc(NC(=O)Nc3ccc(C(C)C)cc3)n2)cc1 (centres undefined) | -1.36% (inactive)
CCC(C)NCC(=O)Nc1ccc([N+](=O)[O-])cc1C(=O)Nc1ccccc1F (centres undefined) | -4.2% (inactive)
Cc1cccc(-n2cc(CN3CCN(C(=O)c4ncn[nH]4)CC3)c(-c3cccc(F)c3)n2)c1 | -3.35% (inactive)
O=C(CCS(=O)(=O)Cc1ccccc1F)NCCCN1CCCCC1 | -1.06% (inactive)
COc1ccccc1N(C)S(=O)(=O)c1ccc(C(=O)NC2CCCCCC2)cc1 | 2.13% (inactive)
COc1ccc(-n2cc(CN(C)Cc3n[nH]c(=O)[nH]3)c(-c3cccc(F)c3)n2)cc1 | 33.1% (active)
COc1ccc2[nH]c3c(=O)n(Cc4ccco4)cnc3c2c1 | 97.5% (active)
O=S(=O)(c1ccccc1)N1CN(Cc2ccc(F)cc2)c2nc3ccccc3nc21 | 1.18% (inactive)
O=C1C(=O)N(c2ccccc2)C(c2ccccc2)C1c1ccccc1 (centres undefined) | 53% (active)
O=C(CCS(=O)(=O)c1ccccc1Cl)Nc1ccc(S(=O)(=O)Nc2ncccn2)cc1 | -1.51% (inactive)
COc1ccc2nc(-c3ccccn3)ccc2c1 | 77.3% (active)
CC1(Cc2cccc(C#N)c2)C(=O)Nc2ccc(-c3cccc(C(F)(F)F)c3)cc21 (centres undefined) | -1.35% (inactive)
O=C(NCCc1ccccc1)C(=O)NCC1OCCN1S(=O)(=O)c1cccs1 (centres undefined) | 0.89% (inactive)
O=C(CSc1nnc(-c2ccncc2)o1)NCc1ccc(Cl)cc1 | -1.06% (inactive)
C/C(O)=C\c1nc(=O)c2c(C)cc(C)nc2n1-c1ccccc1 | 4.59% (inactive)
C=CCSc1nnc2c(n1)-c1cccc3cccc-2c13 | -1.23% (inactive)
CN1c2ccc(C=O)c3c(C=O)ccc(c23)N(C)C1(C)C | 62.1% (active)

Compound | inhibition
Cc1ccc(C(=O)NNC(=O)CSc2nnc3ccccn23)cc1 | 0.48% (inactive)
Cc1noc(C)c1S(=O)(=O)N(C)C[C@H]1Oc2c(NC(=O)Nc3ccc4c(c3)OCO4)cccc2C(=O)N([C@H](C)CO)C[C@@H]1C | -0.42% (inactive)
Cn1nc(C(C)(C)C)c([N+](=O)[O-])c1C(N)=O | 1.86% (inactive)
O=P(O)(CP(=O)(c1ccccc1)c1ccccc1)c1ccccc1O | -1.86% (inactive)
CCOC(=O)c1sc2nc(C)nc(Nc3ccc(OC)c(OC)c3)c2c1C | 0.66% (inactive)
CCOC(=O)[C@@H]1[C@H]2COc3cc(OC)ccc3[C@H]2N2C(=O)N(c3ccc(F)cc3)C(=O)[C@]12C | 0.06% (inactive)
Cc1ccc(NN=C2C(=O)OC(C)(C)OC2=O)c(C)c1 | -7.26% (inactive)
O=C(Nc1ccc(F)c([N+](=O)[O-])c1)C1CC(=O)N(Cc2ccccc2)C1 (centres undefined) | -0.61% (inactive)
O=C1c2ccccc2C(=O)C1c1ccccc1 | 4.16% (inactive)
Cn1nccc1NS(=O)(=O)c1ccc(F)cc1 | -0.97% (inactive)
COc1ccc(N(CC(=O)NC2CCCCC2)C(=O)CNC(=O)c2ccco2)c(OC)c1 | 3.44% (inactive)
C=CCc1cccc2cc(C(=O)N3CCN(C(=O)OCC)CC3)c(=O)oc12 | 1.44% (inactive)
COCCN(CCOC)c1nc(N)c2c(N)nc3c(c2c1C#N)CC(=O)N3Cc1ccc(Cl)cc1 | 32.8% (active)
CCC(C)N(C(=O)Cn1nc(C)c([N+](=O)[O-])c1C)C1CCS(=O)(=O)C1 (centres undefined) | 1.23% (inactive)
CC1=CC=CN2C1=NC(=O)CC2(C)C(=O)N(CC(=O)NC1CCCC1)c1ccccc1C (centres undefined) | 164% (active)
Cc1ccc(C2CC(c3cccc(Br)c3)n3nc(N)nc3N2)cc1 (centres undefined) | 5.98% (inactive)
Cc1ccc(C(=O)NC2CCN(C(=O)Nc3ccccc3Cl)CC2)cc1 | -1.09% (inactive)
COc1ccc([C@H]2N[C@]3(CCCN(Cc4ccco4)C3=O)[C@H]3C(=O)N(C)C(=O)[C@@H]23)cc1 | -1.27% (inactive)
CNc1nccc(-c2ccc(Cl)cc2)c1C#N | 30.5% (active)
CCCCn1c(N)c(N(CCOC)C(=O)CSCC(=O)Nc2cccc(C)c2)c(=O)[nH]c1=O | -1.91% (inactive)
COC(=O)COc1ccc2c(=O)c(Oc3ccccc3Br)coc2c1 | -0.49% (inactive)
CC(=O)NC12CC3CC(C1)CC(C(=O)N1CCN(S(=O)(=O)c4cccs4)CC1)(C3)C2 | -0.81% (inactive)
O=c1cc(C(F)(F)F)[nH]c(=O)n1C1CCCCC1 | -0.44% (inactive)

Compound | inhibition
O=C(O)c1ccccc1-c1cccc2nncn12 | 4.68% (inactive)
COc1ccc(OC)c(NC(=O)CN(Cc2ccc(Cl)cc2)S(C)(=O)=O)c1 | -0.32% (inactive)
CN(c1ccc2nc3ccccc3c(=O)n2n1)C1CCCCC1 | 1.09% (inactive)
Cc1ccccc1-c1csc(C(O)c2cccc(Cl)c2)n1 (centres undefined) | -4.41% (inactive)
COc1cc(N2C(=O)CC3(CCCC3)CC2=O)cc(OC)c1OC | 0.26% (inactive)
O=C1CC2(CCCC2)Oc2ccc(Cl)cc21 | 2.17% (inactive)
CCc1cc(=O)oc2c(C)c(OCC(=O)N3CC[C@@]4(O)CCCC[C@H]4C3)ccc12 | 36.8% (active)
COC(=O)Cc1nc2c(N)nc(N)nc2[nH]c1=O | 159% (active)
COc1ccc2c(c1OC)C(=O)N(c1ccc(O)cc1)C2 | -2.29% (inactive)
CC(Sc1sc(=S)sc1SC(C)C(=O)O)C(=O)O (centres undefined) | -1.78% (inactive)
COc1ccc(C2CC(c3cccs3)=NN2c2ccccc2)cc1 (centres undefined) | 74% (active)
O=C(COC(=O)CC1CC2CCC1C2)NC(=O)NC1CCCC1 (centres undefined) | -0.01% (inactive)
CCOc1ccccc1C1CC(c2ccc(Cl)cc2)Nc2nc(N)nn21 (centres undefined) | 4.25% (inactive)
Cc1ccc(C(=O)NNC(=O)OC(C)(C)C)c(Cl)c1 | -0.17% (inactive)
O=C(CSc1ncn[nH]1)Nc1nc2c(F)c(F)c(F)cc2s1 | 0.81% (inactive)
COc1ccc(CCNC(=O)C2CC3Cn4c(nc5cc(C)c(C)cc54)C3N2C)cc1 (centres undefined) | 1.06% (inactive)
Oc1c(Cl)cc(Cl)c(Cl)c1Cc1c(O)c(Cl)cc(Cl)c1Cl | 0.15% (inactive)
O=C(Cc1cccs1)N(CC1CCCO1)C1(C(=O)NC2CCCCC2)CCCCC1 (centres undefined) | -1.48% (inactive)
CCOC(=O)CSc1nc(N2CCOCC2)c2c(c1C#N)CC(C(C)C)OC2 (centres undefined) | 0.67% (inactive)
CC/C(C)=N/Nc1nc2sc3c(c2c(=O)[nH]1)CC(C)(C)OC3 | 21.5% (inactive)
CCc1nn(CC(=O)N2CCN(CC)CC2)c(=O)c2cccn12 | 2.42% (inactive)
CC(C)Cc1nnc(N)s1 | 0.9% (inactive)
COc1ccc(-c2oc3ncn(Cc4ccco4)c(=N)c3c2-c2ccc(OC)cc2)cc1 | 7.98% (inactive)

Compound | inhibition
O=C(CN1CCC(O)(c2cccc(C(F)(F)F)c2)CC1)NCCc1ccccc1 | -2.53% (inactive)
CCCCNC(=O)c1onc(CSc2cccc(OC)c2)c1C(=O)O | 1.62% (inactive)
O=C(CN1C(=O)c2cccc3cccc(c23)C1=O)N1CCCCC1 | 31.8% (active)
CCOC(=O)N1CCN(C(=O)c2cc3c(ccc4ccccc43)oc2=O)CC1 | 48.8% (active)
Cc1nc2ccc(NC(=O)C3CCCCC3)cc2s1 | 2.5% (inactive)
COc1ccccc1NC(=O)CCC(=O)OC(C)C(=O)c1ccccc1 (centres undefined) | 2.76% (inactive)
C=CC[C@@H](CC(=O)N[C@@H](CO)Cc1ccccc1)C(=O)N[C@H](COC(=O)[C@H](CC=C)CC(=O)OC(C)(C)C)Cc1ccccc1 | 3.8% (inactive)
CN(C)C(=O)CCC(=O)N1CCCCC1C(=O)Nc1ccc(Oc2ccccc2F)cc1 (centres undefined) | -1.93% (inactive)
CCOC(=O)[C@H]1[C@H]2COc3cc(OC)ccc3[C@@H]2N2C(=O)CN(Cc3ccc(Cl)cc3)C(=O)[C@@]12C | -3.3% (inactive)
O=C(OCCO)c1cc(Cl)c(C(=O)OCCO)cc1Cl | -2.53% (inactive)
Cc1cc(=O)oc2cc(NC(=O)C3CC(=O)N(Cc4ccccc4)C3)ccc12 (centres undefined) | 68.5% (active)
O=C(NCCc1ccccc1)c1c[nH]c2ccc(F)cc2c1=O | -1.25% (inactive)
Cc1cc(C)cc(Oc2nc3c(C)cccn3c(=O)c2/C=C(\C#N)C(=O)NC2CCS(=O)(=O)C2)c1 (centres undefined) | 16.1% (inactive)
Cc1nn(C)c(C)c1S(=O)(=O)N1CCc2ccccc21 | 6.1% (inactive)
Cc1cc(C)cc(NC(=O)CSc2ccccc2)c1 | 70.8% (active)
CC1(C)OC(=O)C(=CNC(CO)C(=O)O)C(=O)O1 (centres undefined) | -1.2% (inactive)
Cc1noc(C)c1COc1ccc2ccc(=O)oc2c1 | 28.6% (active)
Nn1c(SCC(=O)Nc2nccs2)nncc1=O | -1.98% (inactive)
COc1ccc(-n2c(C)nn(CC3CC3)c2=O)cc1 | -1.25% (inactive)
CC(C(=O)NCCc1ccc(S(N)(=O)=O)cc1)N1C(=O)CC(C)(C)Sc2ccccc21 (centres undefined) | 4.96% (inactive)
